BoNT-A LC inh2 – blocks Botulinum neurotoxin A light chain protease. multiplex microsphere protease substrate cleavage, flow cytometry. inhibition, % at 10 µM. AID 588499. hit rate 0.17% among 360,000; further: plate controls were buffer without enzyme for full effect and enzyme alone for no effect
Autofluor counter – flagged as autofluorescent in microsphere protease counterscreen; fluorescence intensity (test concentration not listed); compound autofluorescence counterscreen, microsphere flow cytometry; active compounds read high; AID 624483; hit rate 3.1% among 360,000; in the data active means fluorescence intensity above about 16000; inconclusive means no clear call, values can overlap the other calls
BoNT-F LC inh – BoNT F light chain protease inhibition | Multiplex microsphere protease cleavage assay, flow cytometry | inhibition, % at 10 µM | hit rate 0.22% among 360,000 | AID 588497; in the data active means inhibition above about 35%, passing the limit was not always enough; inconclusive means no clear call, values can overlap the other calls; further: plate controls were buffer without enzyme for full effect and enzyme alone for no effect
Anthrax LF prot – blocks Bacillus anthracis lethal factor protease | P15917 | multiplex microsphere protease cleavage assay, LF | inhibition, % at 10 µM | hit rate 0.12% among 360,000 | AID 588501; further: plate controls were buffer without enzyme for full effect and enzyme alone for no effect
Numbers without * were called inactive; ? = inconclusive; ! = a repeat was not active. Most compounds without a hit are left out; they make up all but 3.5% or so of the library. Unless noted, no stated cut-off is given here; in the data, active means inhibition above about 30%; inconclusive means no clear call, values can overlap the other calls; inactive means below that.

SMILES	BoNT-A LC inh2	Autofluor counter	BoNT-F LC inh	Anthrax LF prot
O=C(c1cc(-c2cccs2)on1)N1CCc2ccccc2C1	2.2	22720*	-0.1	-1.7
Cc1ccc(S(=O)(=O)NCCNC(=O)N2CCOCC2)cc1	-1.8	21580*	-1.2	-0.4
Cc1ccc(S(=O)(=O)Nc2nsc(N)n2)cc1	-3.3	17173*	-10.1	-4.5
CC(C)Cc1ccc(CN2C(C)C(=O)N(Cc3cn(Cc4ccco4)nn3)CCS2(=O)=O)cc1 (configuration not stated)	0.5	6247	-2.3	-3.1
CCCc1cc(C(N)=O)c(NC(=O)c2ccoc2C)s1	-8.0	23003*	-11.7	-1.3
Cc1cc(/C=C2\NC(=S)N(C)C2=O)ccc1N1CCCC1	4.7	6349	8.6	4.7
COc1ccc(C(=O)N(CN2CCCC2=O)c2ccccc2OC)cc1OC	-1.5	23117*	-2.2	0.1
Cc1nn(-c2ccccc2)c(C)c1C1C(C#N)=C(N)Oc2n[nH]c(C)c21 (configuration not stated)	3.5	3695	35.8*	4.9
CCCCN(C(=O)COC(=O)C1(c2ccccc2)CC1)c1c(N)n(CCC)c(=O)[nH]c1=O	-0.5	3916	-5.0	0.4
COc1ccc(CN(C)C(=O)c2ccc(NS(=O)(=O)c3ccc4[nH]c(=O)[nH]c4c3)cc2)c(OC)c1OC	0.2	4002	2.1	-4.2
O=S(=O)(Nc1ccc(S(=O)(=O)Nc2nccs2)cc1)c1ccc2c(c1)OCCO2	-1.1	16416*	-4.9	-2.1
O=C(Oc1ccc2c(c1)OCO2)c1cc2c(s1)CCC2	2.1	3933	53.7*	-0.6
Cc1cccc(Nc2nc(N)nc(CN3CCN(C)CC3)n2)c1	-1.2	23797*	-4.1	-0.9
O=C1CCCC/C1=C/Nc1ccc(C(=O)O)cc1	-0.7	8291	-5.2	3.7
CC(C)CCN(CCC(C)C)C(CO)(CO)CO	1.2	3345	6.5	-5.4
C=CCn1c(O)c(C(C)=NCc2ccco2)c(=O)[nH]c1=O	-0.3	21930*	0.1	0.2
CN(C)S(=O)(=O)N1CCN(c2ccc(Cl)cc2)CC1	0.3	16470*	-0.5	-2.3
COc1ccccc1CNC(=O)c1cc(S(=O)(=O)N2CCOCC2)cn1C	-0.6	6414	2.6	-2.6
Cc1nn(-c2ccccc2)c2c1C(c1ccco1)C(C#N)=C(N)O2 (configuration not stated)	?	23537*	-0.9	-7.2
O=C(Cn1c(-c2ccccc2)noc1=O)Nc1ccc(N2CCCCCC2)cc1	-5.3	25078*	-11.6	-5.0
CC(=O)/C(=N/Nc1ccccc1)N1CCOCC1	1.5	22407*	2.9	-1.9
C[C@@H]1CN([C@H](C)CO)C(=O)CCCn2nncc2CO[C@@H]1CN(C)S(=O)(=O)c1cccc(F)c1	-1.2	4220	-8.6	1.4
CCn1c(CNC(=O)c2cccs2)nnc1SCC(=O)Nc1cc(Cl)ccc1C	?	21203*	9.7	-1.7
O=C(CCc1ccc(S(=O)(=O)N2CCOCC2)cc1)N1CCCC1	?	23425*	-3.2	-2.0
CCOC(=O)c1cc(OC(=O)c2ccccc2Br)n(-c2ccccc2)n1	0.5	10633	-6.0	-1.6
SMILES	BoNT-A LC inh2	Autofluor counter	BoNT-F LC inh	Anthrax LF prot
CCN(C(=O)COC(=O)c1ccc(O)cc1O)c1c(N)n(Cc2ccccc2)c(=O)[nH]c1=O	3.6	8356	0.0	-2.5
Cc1cc(NC(=O)CSc2nc(-c3ccc(Cl)cc3)cs2)no1	?	20504*	-4.5	-2.5
CCc1ccc(C(O)c2ncc(-c3ccccc3C(F)(F)F)[nH]2)cc1 (configuration not stated)	-0.3	3790	-6.9	-0.3
O=C(Nc1ccccc1Cl)c1c(F)c(F)c(F)c(F)c1F	-0.8	3233	-6.4	8.5
CCOC(=O)[C@]12CCC=C1N(Cc1cccc3ccccc13)C(=O)[C@H](CC(=O)NCCCCc1ccccc1)C2	-1.7	4712	-14.2	-6.4
CCN(CC)CCOc1ncnc2c1oc1ccccc12	?	19366*	5.4	0.5
COc1ccc(-n2c(-c3ccco3)n[nH]c2=S)cc1	3.0	22219*	3.7	-3.3
CN1CCN(S(=O)(=O)c2ccc(-c3ccccc3)cc2)CC1	1.4	22073*	2.8	2.1
O=S(=O)(c1cccc(-c2nnc(-c3ccc(Br)cc3)o2)c1)N1CCCCCC1	2.8	20866*	6.1	-2.0
Cc1ccc(Nc2nnc(SCC(=O)NC3CC3)s2)cc1	0.0	3612	-5.7	-11.8
CCCCn1nnnc1NCc1ccc(N2CCCC2)cc1	2.5	1645	-59.0	-12.8
CCC(=O)N1CCc2cc(OC)c(OC)cc2C1COc1ccc(F)cc1 (configuration not stated)	-1.9	3092	-8.2	-13.9
Cc1cc(C=C(C#N)C#N)ccc1N1CCCC1	50.2*	3451	14.0	20.9
Cc1cc(=O)[nH]c(SCCCOc2ccc(F)cc2)n1	-0.1	23808*	-0.9	1.1
COCCNS(=O)(=O)c1ccc(C2CNC(=O)C2)cc1 (configuration not stated)	-0.4	5261	-0.9	-2.4
COc1ccc(-c2ccnc3nc(-n4cccc4)nn23)cc1	-2.6	20861*	-3.1	-1.9
COCCCNC(=O)c1c(N)n(-c2cccc(S(N)(=O)=O)c2)c2nc3ccccc3nc12	1.1	3151	1.8	3.7
O=C(c1cc2c(s1)CCCC2)N1CCC2(CC1)OCCO2	?	23757*	-0.4	-0.1
O=C(N/N=C/C(Cl)=C/c1ccccc1)c1ccc2c(c1)OCO2	0.0	5217	4.0	2.6
Cc1nc2ccccc2n1CC(=O)NCc1ccccc1	0.9	22747*	4.3	0.2
COc1ccc2cc(C(=O)N3CCC(Cc4ccccc4)CC3)[nH]c2c1	0.2	3914	7.2	-6.5
COc1ccc(OC)c(CN2CCN(C(=O)CNC(=O)c3ccc(C(C)(C)C)cc3)CC2)c1	0.2	4043	-5.3	-0.3
CCOC(=O)c1ccc(NC(=O)C23CCC(C)(C(=O)O2)C3(C)C)cc1 (configuration not stated)	0.2	16270*	0.3	-2.1
O=C(c1cccc(Cl)c1)C1CCCN(S(=O)(=O)c2ccccc2)C1 (configuration not stated)	-4.0	7194	-5.3	-5.8
Cc1cc(C)cc(NC(=O)C2CCCN(c3nc(C)cc(C)n3)C2)c1 (configuration not stated)	-1.0	22398*	-2.8	-8.8
SMILES	BoNT-A LC inh2	Autofluor counter	BoNT-F LC inh	Anthrax LF prot
COc1ccc(C(=O)NCC(=O)OCC(=O)N2CC(C)CC(C)C2)cc1 (configuration not stated)	-19.5	17297*	-388.6	3.0
CC1(C)Cc2cccc(OCC(=O)Nc3ccccc3N3CCOCC3)c2O1	0.1	16540*	1.6	-2.3
Cc1cc(Cl)ccc1OCCCC(=O)N1CCN(C(=O)c2ccco2)CC1	3.4	21790*	8.2	-3.9
Cc1nn(C)c(C)c1/C=C/C(=O)c1cccs1	0.2	3687	-7.0	0.8
CCNS(=O)(=O)c1ccc(Br)c(OC)c1	-0.9	20265*	0.0	-1.8
CN(CC(=O)NC1CCN(Cc2ccccc2)CC1)S(=O)(=O)c1ccc(Br)s1	1.9	3897	7.9	2.1
CON=C1CCN(c2ncc(C(F)(F)F)cc2Cl)CC1	?	19907*	1.2	0.7
COc1ccccc1S(=O)(=O)Cc1ccc(C(=O)N2CCN(c3cccc(Cl)c3)CC2)o1	0.6	9609	-1.2	4.3

From PubChem BioAssay
